Test in all cases: qHTS profiling for inhibitors of Plasmodium falciparum proliferation (AID 504749); note: nearly all actives have a fitted effect of over 60% in size
Conditions in all cases: P. falciparum in erythrocytes, SYBR Green DNA, 72 h; series mostly up to 28.7 µM
(In general: In qHTS, concentration-response curves come from the screen itself.)

The subject of one assay is PAD. The method, boiled down: (§1)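 SYBR Green fluorescence of parasite DNA, read after lysis and overnight dark incubation, measured growth over 72 h in erythrocyte culture at 0.3% parasitemia and 2.5% hematocrit. Data normalised to DMSO and 0.29 uM artemisinin, with plate-drift correction.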
In another assay the test system is PC15. The method, boiled down:
as §1

The test system of the next assay is PC49. The method, boiled down: as §1
In a further assay the test system is SC27B. The method, boiled down: as §1
The test system of a further assay is TAB109. The method, boiled down:
as §1

A further assay relates to TAB113. The method, boiled down:
as §1

The test system of the next assay is TAB165. The method, boiled down:
as §1

For a further assay, the system named is W2. The method, boiled down:
as §1

The subject of the next assay is PC26. The method, boiled down:
as §1

Results filed as inconclusive are left out. The source made the active and inactive calls. Calls come from the whole dose curve; as a rule, active = well fitted inhibition curve with a large enough effect; inconclusive = small, poorly fitted or top-dose-only effect; inactive = flat fitted curve, though single readings scatter.
Potency is the fitted concentration of half-maximal effect.

Turning to `CN1C(C(=O)Nc2ccccn2)C(=O)c2sc(Cl)cc2S1(=O)=O` (stereo not given), the Potency result with PAD, with PC15, in the assay with PC49, in the assay with SC27B, in the assay with TAB109 and with TAB113 was “inactive” throughout. For the same compound, the Potency entry in the assay with TAB165 and in the assay on W2 was “inactive” throughout.

As for `COc1cc2c(cc1OC)[C@@H](Cc1cc(OC)c(OC)c(OC)c1)[N+](C)(CCCOC(=O)CC/C=C/CCC(=O)OCCC[N+]1(C)CCc3cc(OC)c(OC)cc3[C@H]1Cc1cc(OC)c(OC)c(OC)c1)CC2` (stereo not given in full), the Potency entry with PAD, with PC15, with PC49, in the assay with SC27B, in the assay on TAB109 and with TAB113 was “inactive” throughout. Also, the Potency entry in the assay with TAB165 and in the assay on W2 was “inactive” throughout.

In the case of `CC1=CC(=C(c2ccc(N)cc2)c2ccc(N)cc2)C=CC1=N`, the Potency in the assay with PAD is 2.51 µM (active); with PC15, 11.2 µM (active); in the assay on PC26, 5.36 µM (active); in the assay with SC27B it was 3.16 µM (active); in the assay with TAB109, 2.24 µM (active); in the assay on TAB113 it was 1.41 µM (active). Further, the Potency was 2 µM (active) in the assay with TAB165 and 0.536 µM (active) in the assay with W2.

With `Cc1cc2nc3c(=O)[nH]c(=O)nc-3n(C[C@H](O)[C@H](O)[C@H](O)COP(=O)(O)OP(=O)(O)OC[C@H]3O[C@@H](n4cnc5c(N)ncnc54)[C@H](O)[C@@H]3O)c2cc1C`, the Potency result with PAD, in the assay with PC15, with PC49, in the assay on SC27B, in the assay with TAB109 and with TAB113 was “inactive” in each case. Also, the Potency result in the assay with TAB165 and with W2 was “inactive” each time.

As for `CNC(=O)c1c(I)c(C(=O)NCC(=O)Nc2c(I)c(C(=O)O)c(I)c(C(=O)NCCO)c2I)c(I)c(N(C)C(C)=O)c1I`, the Potency result with PAD, with PC15, in the assay with PC26, in the assay on PC49, with SC27B and in the assay with TAB113 was “inactive” throughout. Further, the Potency result in the assay on TAB165 and in the assay on W2 was “inactive” throughout.

Take `CC(=O)Oc1cccc(C(=O)O)c1OC(C)=O`: the Potency result with PAD, in the assay with PC15, in the assay with PC26, with PC49, with SC27B and in the assay with TAB113 was “inactive” in each case. The Potency entry in the assay on TAB165 and in the assay with W2 was “inactive” each time.

For the compound `C[C@H](N)C(=O)N[C@@H](C)P(=O)(O)O`, the Potency entry in the assay on PAD, with PC15, with PC26, with PC49, in the assay on SC27B and with TAB113 was “inactive” in each case. Moreover, the Potency entry in the assay with TAB165 and in the assay on W2 was “inactive” each time.

Take `Cn1c(O)c(N=NC(N)=S)c2ccccc21`: the Potency result with PC15, with PC26 and in the assay with PC49 was “inactive” in each case.

As to `CCN(CC)CCC(=O)N1c2ccccc2Sc2ccc(C(F)(F)F)cc21`, the Potency result in the assay on PAD, in the assay on PC49, in the assay on SC27B, with TAB113 and in the assay with TAB165 was “inactive” throughout. For the same compound, the Potency in the assay on W2 was 5.36 µM (active).

`CSc1nc2cc(Oc3cccc(Cl)c3Cl)c(Cl)cc2[nH]1`: the Potency with PC15 was 8.91 µM (active); with PC26 it was 5.36 µM (active); in the assay with PC49, 12.6 µM (active); in the assay with SC27B, 12.6 µM (active); with TAB109 it was 7.94 µM (active); with TAB113, 8.91 µM (active). The Potency in the assay with TAB165 was 7.94 µM (active); in the assay with W2, 6.75 µM (active).

Take `CC(C)CCCCCCc1ccc(O)cc1`: the Potency entry in the assay on PC15, in the assay with PC26, in the assay with PC49 and in the assay on TAB109 was “inactive” each time.

On to `Cc1c(C)c2c(c(C)c1OC(=O)CCC(=O)O)CC[C@@](C)(CCC[C@H](C)CCC[C@H](C)CCCC(C)C)O2`, for which the Potency result with PAD, in the assay with PC26, in the assay on PC49, in the assay on SC27B, in the assay with TAB109 and in the assay on TAB113 was “inactive” in each case. Moreover, the Potency result in the assay on TAB165 is “inactive”.

Consider `CC[C@H]1OC(=O)[C@H](C)[C@@H](O[C@H]2C[C@@](C)(OC)[C@@H](O)[C@H](C)O2)[C@H](C)[C@@H](O[C@@H]2O[C@H](C)C[C@H](N(C)C)[C@H]2O)[C@](C)(O)C[C@@H](C)CN(C)[C@H](C)[C@@H](O)[C@]1(C)O`, for which the Potency entry with PC26 and with PC49 was “inactive” in each case. In addition, the Potency is 1 µM (active) with TAB109, 12.6 µM (active) with TAB113, 7.94 µM (active) in the assay on TAB165 and 0.426 µM (active) with W2.

Regarding `Oc1cccc(O)c1O`, the Potency result in the assay with PC49, in the assay with SC27B, in the assay on TAB109 and in the assay on TAB113 was “inactive” in each case.

In the case of `CN1CCc2c(c3ccccc3n2Cc2ccccc2)C1`, the Potency result with PAD, in the assay with PC15, in the assay on PC49, in the assay with SC27B, in the assay with TAB109 and in the assay on TAB113 was “inactive” in each case. Besides, the Potency in the assay with W2 was 2.56 µM (active).

On to `CC[C@H]1OC(=O)[C@H](C)[C@@H](O[C@H]2C[C@@](C)(OC)[C@@H](O)[C@H](C)O2)C(C)[C@@H](O[C@@H]2O[C@H](C)C[C@H](N(C)C)[C@@H]2O)[C@](C)(OC)C[C@@H](C)C(=O)[C@H](C)[C@@H](O)[C@]1(C)O` (stereo not given in full), for which the Potency result in the assay on PAD, in the assay on PC49, in the assay with SC27B, in the assay on TAB109, in the assay with TAB113 and in the assay with TAB165 was “inactive” in each case. The Potency in the assay on W2 was 3.79 µM (active).

`O=C(OC1C[C@@H]2CC3C[C@H](C1)N2CC3=O)c1c[nH]c2ccccc12` (stereo not given in full): the Potency entry in the assay on SC27B and with TAB113 was “inactive” each time.

Consider `NC(=O)CC[C@@H]1NC(=O)[C@H](Cc2ccccc2)NC(=O)[C@H](Cc2ccc(O)cc2)NC(=O)[C@@H](N)CSSC[C@@H](C(=O)N2CCC[C@H]2C(=O)N[C@@H](CCCN=C(N)N)C(=O)NCC(N)=O)NC(=O)[C@H](CC(N)=O)NC1=O`, for which the Potency entry in the assay with PC15, in the assay with PC49 and in the assay on SC27B was “inactive” each time. Further, in the assay on W2, the Potency is 8.49 µM (active).

`NC(=S)N=Nc1ccc(NN=C(N)N)cc1`: the Potency with PAD was 11.2 µM (active); in the assay on PC15, 8.91 µM (active); in the assay on SC27B, 11.2 µM (active); in the assay with TAB109 it was 11.2 µM (active); with TAB165, 7.94 µM (active); in the assay with W2 it was 1.69 µM (active).

Values taken from PubChem BioAssay (NCATS).
